Screens: PubChem BioAssay, National Center for Advancing Translational Sciences (NCATS)
IL1B secr inh = qHTS for Inhibitors of Inflammasome Signaling: IL-1-beta AlphaLISA Primary Screen; THP-1 LPS/ATP IL-1B secretion, AlphaLISA, 16 h; active compounds read low; activity change, % at 57.5 µM; 360,000 tested, 4.7% active; in the data active = activity change below about -50%; inconclusive = mostly about -30% to -49%
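Secreted IL-1B measured by AlphaLISA bead assay after 16 h compound exposure of THP-1 cells; compounds (final up to 57.5 uM) added 1 h before LPS (250 ng/mL) and ATP (1.25 mM) stimulation; lower signal means less secretion.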
ELG1 repair inh = qHTS screen for small molecules that inhibit ELG1-dependent DNA repair in human embryonic kidney (HEK293T) cells expressing luciferase-tagged ELG1; HEK293T ELG1-luciferase reporter, luminescence, 16 h; DNA damage induced by 5-fluorouridine; Potency, µM (titrated, usually from 46.1 µM), usual class: inhibitors; 330,000 tested, 2.3% active; AID 504467, 2011; also: nearly all actives have a fitted effect of over 55% in size
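Quantitative HTS, concentration-response format. 2,000 cells/well co-treated with 5-fluorouridine and compound, 16 hr in 5% CO2 at 37 °C; ONE-Glo luminescence read after 30 min.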
TDP1 cell CPT = qHTS for Inhibitors of human tyrosyl-DNA phosphodiesterase 1 (TDP1): qHTS in cells in presence of CPT. chicken DT40 Tdp1-/-;hTDP1 cells + 20 nM CPT, ATP luminescence, 48 h. Potency, µM (titrated, usually from 46.2 µM), hits mostly inhibitors. 420,000 tested, 12% active; also: nearly all actives have a fitted effect of over 55% in size
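Chicken DT40 Tdp1-/- cells complemented with human TDP1, 400 cells/well, exposed to compounds plus 20 nM camptothecin for at least 48 h at 37 C; viability read as ATP content by CellTiter-Glo luminescence.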
DT40 TDP1 no CPT = qHTS for Inhibitors of human tyrosyl-DNA phosphodiesterase 1 (TDP1): qHTS in cells in absence of CPT | 420,000 tested, 15% active | DT40 Tdp1-/- hTDP1 cells, no CPT, ATP luminescence, 48 h | Potency, µM (titrated, usually from 46.2 µM), most hits filed as inhibitors; also: nearly all actives have a fitted effect of over 55% in size
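No-CPT arm: Tdp1-/-;hTDP1 DT40 cells (400/well) plus compounds, incubated ≥48 hr at 37 °C. Readout CellTiter-Glo luminescence.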
HT1080 IDH1KD tx = qHTS for induction of synthetic lethality in tumor cells producing 2HG: qHTS for the HT-1080-IDH1KD cell line; HT-1080 IDH1 knockdown viability, ATP luminescence, 48 h; Potency, µM (top dose mostly 46.1 µM), usual class: cytotoxic; 360,000 tested, 2% active
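Knockdown cells (IDH1KD HT-1080) received compounds 2 h after plating at 750 cells/well and were kept 48 h at 37 °C in 5% FBS RPMI. A CellTiter-Glo luminescence read gave % activity for curve fitting.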
HT1080-NT tox = qHTS for induction of synthetic lethality in tumor cells producing 2HG: qHTS for the HT-1080-NT fibrosarcoma cell line. 360,000 tested, 1.6% active. HT-1080-NT fibrosarcoma viability, CellTiter-Glo ATP luminescence, 48 h. Potency, µM (doses to about 46.1 µM), hits mostly cytotoxic. AID 686970, 2013;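 also: NT is the 2HG producing partner of a matched IDH1 knockdown line; nearly all actives have a fitted effect of over 55% in size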
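Read-out is CellTiter-Glo luminescence after 10 minutes at room temperature, following 48 hours' compound treatment of HT-1080-NT cells (750 cells/well, RPMI, 5% FBS, 37 degrees C).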
ELG1 FLuc counter = qHTS screen for small molecules that inhibit ELG1-dependent DNA repair: Hit Confirmation in Cell-Based Luciferin Assay. 350 tested, 3% active. shares compounds with ELG1 repair inh. cell-free firefly luciferase luminescence counter-screen, ViewLux. Potency, µM (series often up to 46.1 µM), actives largely listed as inhibitors
ELG1-Luc inh = HTS assay for small molecules that inhibit ELG1-dependent DNA repair in human embryonic kidney (HEK293T) cells expressing luciferase-tagged ELG1: Hit Confirmation | shares compounds with ELG1 repair inh | AID 624248, 2012 | 670 tested, 68% active | HEK293T ELG1-luciferase levels, luminescence; cells co-treated with 5-fluorouridine | Potency, µM (doses to about 46.1 µM), hits mostly inhibitors; also: nearly all actives have a fitted effect of over 55% in size
ELG1-Luc MMS = inhibits ELG1-dependent repair under MMS stimulation in HEK293T cells | shares compounds with ELG1 repair inh | HEK293T luciferase-tagged ELG1 level, MMS stimulated | Potency, µM (highest dose often 46.1 µM), usual class: inhibitors | 670 tested, 53% active | AID 624249; also: nearly all actives have a fitted effect of over 60% in size
ELG1 5-FU = qHTS screen for small molecules that inhibit ELG1-dependent DNA repair: Hit Confirmation with 5FU Viability; shares compounds with ELG1 repair inh; cell viability with 5-FU, ELG1-dependent repair; Potency, µM (highest dose often 46.1 µM), hits mostly cytotoxic; 670 tested, under 10 active; AID 624250, 2012;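 also: ELG1-luc HEK293T cells cotreated with 5-fluorouridine at 10 µM final; viability measured 16 h after compound addition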
ELG1 MMS cell = qHTS screen for small molecules that inhibit ELG1-dependent DNA repair: Hit Confirmation with MMS Viability; shares compounds with ELG1 repair inh; AID 624251, 2012; Potency, µM (series often up to 46.1 µM), hits mostly cytotoxic; Cell viability with MMS, ELG1-dependent DNA repair; 670 tested, 33% active;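 also: ELG1-luc HEK293T cells co-treated with 10 µM MMS; viability read 16 h after compound addition; nearly all actives have a fitted effect of over 60% in size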
ELG1 unstim viab = qHTS screen for small molecules that inhibit ELG1-dependent DNA repair: Hit Confirmation with Unstimulated Viability Assay | shares compounds with ELG1 repair inh | 900 tested, 8% active | Potency, µM (doses to about 45.9 µM), hits mostly cytotoxic | cell viability counter-screen, unstimulated, luminescence;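 also: compound exposure lasted 16 hours before reading; nearly all actives have a fitted effect of over 55% in size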
FLuc biochem = qHTS screen for small molecules that inhibit ELG1-dependent DNA repair: Hit Confirmation in Biochemical Luciferin Assay; shares compounds with ELG1 repair inh; purified firefly luciferase, luminescence counter-screen; Potency, µM (titrated, usually from 57.5 µM), hits mostly inhibitors; 350 tested, 10% active
Numbers stand for hits; n = inactive; u = inconclusive; x = no result shown. An excerpt weighted towards active compounds, which were near 19% of everything screened. Unless noted, calls follow the shape of the dose curve; as a rule, active = well fitted curve in the direction sought with a large enough effect; inconclusive = small, poorly fitted or top-dose-only effect, or another doubt; inactive = no such curve, though single readings can be large; an effect the other way counts as inactive or inconclusive.

SMILES	IL1B secr inh	ELG1 repair inh	TDP1 cell CPT	DT40 TDP1 no CPT	HT1080 IDH1KD tx	HT1080-NT tox	ELG1-Luc inh	ELG1-Luc MMS	ELG1 5-FU	ELG1 MMS cell	ELG1 unstim viab	others
N#C/C(=C\c1cccs1)c1nc2ccccc2[nH]1	n	u	n	n	u	u	x	x	x	x	x
COc1ccc2c(c1OC)C(=O)N1c3ccccc3C(=O)N(c3ccccc3)C21 (stereo not given)	n	u	11.6µM	9.2µM	n	n	2.23µM	5µM	n	u	u	ELG1 FLuc counter=n;FLuc biochem=n
O=c1nc2sc3ccccc3n2c(=O)n1-c1cccc(Cl)c1	n	u	u	u	n	n	x	x	x	x	n	ELG1 FLuc counter=n;FLuc biochem=n
Cc1ccc(NC(=O)Cn2cnc3ccccc32)cc1C	n	4.6µM	u	u	n	n	n	u	n	u	u
CCCCc1ccc(S(=O)(=O)NC2CCS(=O)(=O)C2)cc1 (stereo not given)	n	3.7µM	21µM	21µM	n	u	n	11µM	n	11µM	n
O=C(CC1N=C2c3ccccc3N=C(SCC(=O)Nc3ccc(F)cc3)N2C1=O)NCc1ccc2c(c1)OCO2 (stereo not given)	x	x	u	n	x	x	x	x	x	x	x
CCCCN(CCCC)c1ccc(/C=C2\C=Cc3ccccc32)cc1	x	x	n	n	x	x	x	x	x	x	x
CCCCN(C(C)=O)c1c(CC)nc2ccc(C(=O)NCc3cccs3)cn12	n	x	u	u	n	n	x	x	x	x	x
CC(CSC(=O)c1ccccc1)C(=O)N1c2ccccc2CC1C(=O)O (stereo not given)	n	x	n	n	n	n	x	x	x	x	x
COc1ccc(/C=N/NC(=O)Nc2cccc3nsnc23)cc1OC	n	2.6µM	9.2µM	9.2µM	n	n	2.8µM	22µM	u	u	u
